This is a sample that favours compounds with a hit; in the whole collection about 1.7% have one here.
PTHR1 agonist = agonists of human PTHR1 parathyroid hormone receptor | hit rate 0.075% among 410,000 | HEK293 GP2 PTHR1 cells, GloSensor cAMP luminescence, 1 h | AID 743266 | Potency, µM (titrated, usually from 115 µM), most hits filed as activators; note: nearly all actives have a fitted effect of over 55% in size
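HEK-293-derived GP2 cells expressing PTHR1 and a GloSensor cAMP reporter, 3,000/well, plated overnight, given luciferin plus IBMX (each 0.5 mM as added) for 1 h at 37 °C, then compound for 1 h at 37 °C. Luminescence was read after 15 min at room temperature.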
mIDH1 inhibitor = blocks human mutant IDH1 R132H enzyme. O75874. IDH1-R132H enzyme, NADPH consumption, diaphorase/resazurin fluorescence. Potency, µM (doses to about 76.6 µM), actives largely listed as inhibitors. hit rate 0.093% among 390,000; note: nearly all actives have a fitted effect of over 65% in size
Target sequence (O75874 whole entry R132H, stated change not applied): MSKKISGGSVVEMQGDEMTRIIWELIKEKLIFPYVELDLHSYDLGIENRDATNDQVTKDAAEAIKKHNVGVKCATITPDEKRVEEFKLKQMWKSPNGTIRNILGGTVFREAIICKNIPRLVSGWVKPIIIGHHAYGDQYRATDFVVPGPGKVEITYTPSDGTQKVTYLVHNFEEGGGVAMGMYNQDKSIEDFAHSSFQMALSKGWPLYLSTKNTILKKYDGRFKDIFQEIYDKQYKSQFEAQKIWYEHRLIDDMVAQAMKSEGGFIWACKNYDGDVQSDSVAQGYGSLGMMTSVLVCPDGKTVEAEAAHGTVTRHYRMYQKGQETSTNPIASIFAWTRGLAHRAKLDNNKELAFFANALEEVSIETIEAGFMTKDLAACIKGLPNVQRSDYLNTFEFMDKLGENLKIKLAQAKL
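IDH1-R132H (0.5 ug/mL dispensed) in pH 7.5 Tris buffer was preincubated 30 min with compound, then given a substrate mix of 0.016 mM NADPH and 2 mM alpha-KG for 80 min at room temperature; remaining NADPH was read by diaphorase/resazurin fluorescence.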
GLP1R cytotox = cytotoxicity in counter-screen for GLP-1R inverse agonists. AID 624418. hit rate 0.13% among 410,000. Potency, µM (doses to about 38.3 µM), hits mostly inhibitors. HEK293 cAMP-luciferase reporter cells, luminescence, 24 h;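 note: loss of luciferase light is scored as toxicity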
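Step one: seed cells (200 cells/uL, DMEM with 10% Nu serum, 1% pen-strep). Step two: 12-hour incubation at 37 deg C. Step three: pin 23 nL compound, incubate 24 hr. Step four: add luciferase reagent, read luminescence 12 min later.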
GLP1R inv ag = GLP-1 receptor (human) inverse agonism. HEK293 GLP-1R CRE-luciferase, luminescence, 24 h; GLP-1R form is constitutively active. Potency, µM (titrated, usually from 38.3 µM), actives largely listed as inhibitors. hit rate 1.6% among 410,000. AID 624417; note: nearly all actives have a fitted effect of over 55% in size
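Assay principle: reduced luminescence from a cAMP-responsive reporter in HEK293 cells co-expressing a constitutively active GLP-1R. Conditions: 24 hr compound incubation, 37 deg C, 5% CO2.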
GLP1R ag = GLP-1 receptor (human) agonism. hit rate 0.007% among 380,000. AID 624172. P43220. HEK293 GLP-1R CRE-luciferase, luminescence, 4-6 h; cells express a hypersensitive GLP-1R form. Potency, µM (doses to about 45.6 µM), hits mostly activators
LDHA inh = LDHA (human) enzyme inhibition; hit rate 0.15% among 480,000; activity change, % (values are at about 110 or 230 µM); P00338; purified LDHA, NADH/diaphorase-resazurin fluorescence; hits give low values; in the data active = activity change below about -30%; inconclusive = mostly about -25% to -30%
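Human LDH5 (2 nM) was incubated with 0.06 mM NADH and 0.2 mM pyruvate for 5 min at room temperature in Tris pH 7.4. Remaining NADH was coupled through diaphorase/resazurin, and resorufin fluorescence was read at 0 and 20 min.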
Numbers stand for hits; – = inactive; ? = inconclusive; · = no result given. Unless noted, calls come from the whole dose curve; as a rule, active = well fitted curve in the direction sought with a large enough effect; inconclusive = small, poorly fitted or top-dose-only effect, or another doubt; inactive = no such curve, though single readings can be large; an effect the other way counts as inactive or inconclusive.

SMILES | PTHR1 agonist | mIDH1 inhibitor | GLP1R cytotox | GLP1R inv ag | GLP1R ag | LDHA inh
CCc1ccccc1NC(=O)Cn1nnc2sc3c(c2c1=O)CCC(C(C)(C)C)C3 (stereo unspecified) | – | · | – | 11µM | · | –
COc1cccc(C2C(C(=O)Nc3ccccn3)=C(C)Nc3ncnn32)c1OC (stereo unspecified) | · | · | · | · | · | –
Cc1ccc(S(=O)(=O)N2CCCCC2)cc1NC(=O)CSCC(=O)O | – | – | – | – | – | –
S=C1Cc2ccccc2N1 | – | 37µM | – | 1µM | – | –
O=C(N1CCN=C1SCc1cccnc1)C12CC3CC(CC(C3)C1)C2 | – | – | – | 3.5µM | – | –
CN(C)CCNc1oc(-c2ccccc2Cl)nc1S(=O)(=O)c1ccccc1 | – | – | – | 3.16µM | – | –
Cc1ncc(-c2ccc(S(=O)(=O)N3CCN(c4ccccc4)CC3)cc2)o1 | · | · | · | · | · | –
CC1(C(=O)Nc2ccccc2Cc2ccccc2)CCN1CCc1ccccc1 (stereo unspecified) | – | · | – | 12.6µM | – | –
O=C(Nc1ccccc1I)C1CCCC1 | · | · | · | · | · | –
COc1ccc(C2=NC3(CCCCCC3)N(CC(=O)Nc3cccc(Cl)c3)C2=O)cc1 | – | · | – | 11µM | · | –
Cc1ccc(-c2csc(N3CCC[C@@H]3C(=O)NCCn3c(C(F)(F)F)nc4ccccc43)n2)cc1 | ? | – | – | ? | – | –
Cc1sc2nc(CN3CCCC3)nc(Sc3nnnn3C3CC3)c2c1C | · | · | · | · | · | –
Cc1ccccc1NC(=O)c1ccc2c(c1)CCC2 | · | · | · | · | · | –
O=C(c1cc(-c2cccc(Br)c2)nc2ccccc12)N1CCCC1 | – | – | – | 10µM | – | –
COc1ccc(S(=O)(=O)Nc2ccc(Nc3ccccc3)cc2)cc1 | – | – | – | 7.1µM | – | –
COc1ccc(COc2cc(-c3cccc(OC)c3)nc3ccc(NC(=O)c4cccnc4)cc23)cc1 | – | – | – | 2.8µM | – | –
Cc1cccc(C)c1OCC(=O)N1CC2(C)CC1CC(C)(C)C2 (stereo unspecified) | – | – | – | ? | – | –
COc1ccc(N2CCN(C(=O)CN(c3ccccc3)S(=O)(=O)c3ccc(OC)cc3)CC2)cc1 | – | – | – | – | – | –
Cn1c(Oc2ccc(Cl)cc2)c(C=O)c2ccccc21 | – | – | – | ? | – | –
Cc1cc(C)c(S(=O)(=O)Nc2ccc(-c3ccc(N4CCCCCC4)nn3)cc2)cc1C | – | – | – | 13µM | · | –
COc1cccc(NC(=O)Nc2nc(SC(C)(C)C)ns2)c1 | – | – | ? | 5.6µM | – | –
O=C(O)CN1C(=O)/C(=C/c2ccc(-c3cccc(Cl)c3)o2)SC1=S | · | · | · | · | · | -63
COc1ccc(/C(O)=C2\C(=O)C(=O)NC2c2ccc(C(C)(C)C)cc2)cc1F (stereo unspecified) | · | · | · | · | · | –
CCOC(=S)SCC(=O)Nc1nc(-c2ccc(Br)cc2)cs1 | – | – | 5µM | – | – | –
CN(C(=O)c1ccc(Br)cc1)C1CCCCC1 | · | · | · | · | · | –
SMILES | PTHR1 agonist | mIDH1 inhibitor | GLP1R cytotox | GLP1R inv ag | GLP1R ag | LDHA inh
Cc1cc(C)c2nc(N(CCN(C)C)C(=O)c3ccc(S(=O)(=O)N(C)CC4CCCO4)cc3)sc2c1 (stereo unspecified) | – | – | – | 10µM | – | –
CC(C)COCc1ccc(O)c2ncccc12 | – | – | ? | 4µM | – | –
COc1ccc(C(c2cc(C)sc2NC(=O)c2ccco2)N2CCC(C)CC2)cc1OC (stereo unspecified) | · | · | · | · | · | –
C=CCN1C(=O)[C@]2(c3ccccc31)C1CCCC=C1C(C#N)=C(N)C2(C#N)C#N (stereo partly specified) | – | – | – | – | – | –
Cc1ccc(S(=O)(=O)N2CCCCC2)cc1NC(=O)Cn1ncc(Cl)c(Cl)c1=O | – | – | ? | 10µM | – | –
NC(=O)c1ccccc1NCC1CC1(Cl)Cl (stereo unspecified) | · | · | · | · | · | –
O=C(CC(c1ccccc1)c1ccccc1O)NCc1ccco1 (stereo unspecified) | – | – | – | ? | – | –
OC1COc2ccccc2OCCOCCOc2ccccc2OC1 | · | · | · | · | · | –
O=C(CNC(=O)Cn1ccc2ccccc2c1=O)NCCCN1CCN(c2cccc(Cl)c2)CC1 | – | – | – | 10µM | – | –
C[C@@H](CO)NC(=O)c1ccc2c3n(nc2c1)-c1ccccc1CO3 | – | – | – | 3.5µM | – | –
O=C(c1cc(Cl)ccc1Cl)N1CCOc2ccccc21 | · | · | · | · | · | –
O=C(CCc1ncc(-c2ccccc2F)o1)NCCCN1CCOCC1 | · | · | · | · | · | –
CCCCCC(=O)N1C[C@@H](O)[C@H](n2cc(-c3ccc(F)cc3)nn2)C[C@@H]1c1ccc(C)cc1 | – | – | – | ? | – | –
COc1ccc(-c2nc3cc(NC(=O)c4cc(Cl)ccc4OC)ccc3o2)cc1 | · | · | · | · | · | –
CCc1cc(C(=O)Nc2cc(S(=O)(=O)N(CC)CC)ccc2N2CCOCC2)sc1C | – | – | – | 7.94µM | – | –
CC(C)(C)CC1CCCN1C(=O)CCc1nc2ccccc2c(=O)[nH]1 (stereo unspecified) | · | · | · | · | · | –
CCc1nn(CC(=O)NCCCN(CC)CC)c(=O)c2cc3sc(C)cc3n12 | – | – | – | 10µM | – | –
COc1ccc(C(C(=O)NCc2ccccc2)N(C(=O)c2snc(C(N)=O)c2N)c2ccccc2OC)cc1 (stereo unspecified) | – | – | – | ? | – | –
C[n+]1ccc(/C=C/c2ccc(Br)cc2)cc1 | – | – | – | – | – | -32
Cc1cc(C)cc(NC(=O)C(Nc2ccc3oc(C)nc3c2)c2ccccc2)c1 (stereo unspecified) | · | · | · | · | · | –
Cc1c(CC(=O)O)c(=O)oc2cc3occ(-c4ccc(F)cc4)c3cc12 | – | – | – | – | – | -42
Cc1cc(Nc2cccc(Cl)c2)nc2ccc(NC(=O)Cc3ccc(Cl)cc3)cc12 | – | – | – | 5.6µM | – | –
Cc1cc(C(=O)Cn2ncc(Cl)c(Cl)c2=O)c(C)n1CC(F)(F)F | – | – | – | ? | – | –
C/C(=N\n1cnnc1)c1ccccc1 | – | – | – | – | – | –
COC(=O)c1c(N)c(-c2nc3ccccc3s2)nn1-c1ccc(Cl)cc1 | · | · | · | · | · | –
CCCCNC(=O)c1sc2nc(C)cc(COC)c2c1-n1cccc1 | – | – | – | 8.9µM | – | –
Cc1nc(-c2ccc(NC(=O)c3ccco3)cc2)cs1 | – | – | – | 1µM | – | –
